Tb PYK inh – qHTS of Trypanosoma Brucei Inhibitors | TbPYK enzyme, Kinase-Glo Plus ATP luminescence, 45 min | Potency, µM (doses to about 76.8 µM), inactives show at the highest dose activity, negative = inhibition, hits mostly inhibitors | 410,000 tested, 0.12% active | AID 624173, 2012; also: potency is read from the fitted curve at half-maximal effect; % is scaled to controls: 0 for no effect and ±100 for the full control effect; nearly all actives have a fitted effect of over 50% in size
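ADP (130 uM final) triggers the TbPYK reaction after compound addition; incubation is 45 min at room temperature. Kinase-Glo Plus is then added and luminescence imaged. Normalized data are fitted to concentration-effect curves.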
RE007 growth inh – qHTS Assay for Inhibitors of the HIV-1 protein Vpr | S. pombe RE007 Vpr strain, BacTiter-Glo ATP luminescence, 24 h | Potency, µM (series often up to 92.2 µM), without a hit: at the top dose activity change, negative = less growth, usual class: inhibitors | 360,000 tested, 0.21% active | AID 651644, 2012; active = well fitted falling curve with a large enough effect; inconclusive = small, poorly fitted or top-dose-only effect; inactive = no such curve, though single readings can be large or run the other way; also: potency is read from the fitted curve at half-maximal effect; % is scaled to controls: 0 for no effect and ±100 for the full control effect; nearly all actives have a fitted effect of over 50% in size
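Fission yeast strain RE007, carrying one chromosomally integrated HIV-1 vpr copy, was seeded at OD 0.01 in PMG+AL medium with 23 nL pinned compound. After 24 h at 30 °C and 99% humidity, viability was read by BacTiter-Glo luminescence.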
Shiga toxin inh – A qHTS for Small Molecule Inhibitors of Shiga Toxin; Vero cells, Shiga toxin protein synthesis inhibition reporter; AID 2315, 2010; 290,000 tested, 9.2% active; inhibition, % at 38.7 µM; in the data active = inhibition mostly above about 28%, no sharp cut-off; inactive = mostly below about 43%; also: 0% is about no effect
LmPK inhibitor – qHTS Assay for Inhibitors of Leishmania Mexicana Pyruvate Kinase (LmPK). 290,000 tested, 0.37% active. purified LmPK, Kinase-Glo ATP luminescence, 1 h. Potency, µM (top dose mostly 57.5 µM), without a hit: top-dose activity change, negative = inhibition, actives largely listed as inhibitors. Q27686; also: potency is read from the fitted curve at half-maximal effect; % is scaled to controls: 0 for no effect and ±100 for the full control effect
Target sequence (Q27686 whole entry, looked up): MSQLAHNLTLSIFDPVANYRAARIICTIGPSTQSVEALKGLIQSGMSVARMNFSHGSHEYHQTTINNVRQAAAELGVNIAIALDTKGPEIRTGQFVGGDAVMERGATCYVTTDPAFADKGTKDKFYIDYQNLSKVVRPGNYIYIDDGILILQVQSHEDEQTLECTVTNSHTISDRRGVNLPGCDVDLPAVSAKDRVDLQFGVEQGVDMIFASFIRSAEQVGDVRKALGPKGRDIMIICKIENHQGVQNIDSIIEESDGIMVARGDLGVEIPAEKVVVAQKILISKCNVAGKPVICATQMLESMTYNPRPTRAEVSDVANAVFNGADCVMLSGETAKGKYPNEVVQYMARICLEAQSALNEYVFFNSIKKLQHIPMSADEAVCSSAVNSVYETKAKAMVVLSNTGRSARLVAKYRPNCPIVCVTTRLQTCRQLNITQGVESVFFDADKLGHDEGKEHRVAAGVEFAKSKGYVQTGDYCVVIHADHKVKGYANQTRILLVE
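Purified LmPK (0.1 nM) with 0.5 mM PEP and 0.1 mM ADP in imidazole buffer pH 7.2 with MgCl2/KCl, 1 h at room temperature. ATP formed was read by luciferase luminescence and normalized to no-enzyme and uninhibited controls.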
Cycloheximide cs – Cycloheximide Counterscreen for Small Molecule Inhibitors of Shiga Toxin | cell reporter, cycloheximide protein synthesis inhibition counterscreen | max response, % | 300,000 tested, 12% active; in the data active = max response mostly above about 13%, no sharp cut-off; inactive = mostly below about 14%; also: read at 38.3 µM for the half of the compounds with a filed dose; 0% is about no effect
FBPA Giardia inh – qHTS Assay for Inhibitors of Fructose-1,6-bisphosphate Aldolase from Giardia Lamblia | purified Giardia FBPA | A8B2U2 | AID 2451, 2010 | Potency, µM (doses to about 59.6 µM), for inactives: at the highest dose activity, negative = inhibition, most hits filed as inhibitors | 290,000 tested, 0.71% active; also: potency is read from the fitted curve at half-maximal effect; % is scaled to controls: 0 for no effect and ±100 for the full control effect; nearly all actives have a fitted effect of over 55% in size
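40 nM FBPA preincubated 10 min at RT with compound (up to 57.5 uM final), then substrate plus GAPDH/TPI/NAD/arsenate coupling and diaphorase/resazurin added. Fluorescence read after 20 min at RT, 525/598 nm.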
The depositor's hits bear a star; ? = inconclusive; . = not tested or not shown; + = active, no number; [ ] = dose if it differs, or a comment. This excerpt belongs to a sample that is enriched for hits. Unless noted, calls follow the shape of the dose curve; as a rule, active = well fitted curve in the direction sought with a large enough effect; inconclusive = small, poorly fitted or top-dose-only effect, or another doubt; inactive = no such curve, though single readings can be large; an effect the other way counts as inactive or inconclusive.

SMILES | Tb PYK inh | RE007 growth inh | Shiga toxin inh | LmPK inhibitor | Cycloheximide cs | FBPA Giardia inh
CN(C(=O)COC(=O)c1cccnc1Cl)C1CCCCC1 | 7% | 1% | . | . | . | .
O=C(Nc1ccc(N=Nc2ccccc2)cc1)c1cccc(Cl)c1 | 1% | -13% | 0 | 2% | -1 | 5%
Cc1ccc(C(=O)CCC(=O)OCC(=O)NNC(=O)c2ccccc2Cl)cc1 | -2% | -1% | . | . | . | .
O=C(OCc1nnc(-c2ccccc2)o1)c1ccco1 | 1% | 4% | 12 | -18% | 17 | -1%
COc1ccc(NC(=O)c2ocnc2C)cc1OC | -3% | 4% | 11 | -12% | 12 | 4%
O=C(CCCc1ccccc1)Nc1ccc2c(c1)OCCO2 | 3% | 15% | 66* | -7% | 36* | -11%
CN(C)C(=O)On1c(-c2ccccc2)nc2ccc(Cl)cc21 | -6% | -2% | 28 | -1% | 39 | -17%
CCOc1cc(/C=N/NC(=O)c2cccnc2)ccc1OCc1ccc(C(=O)OC)o1 | 1% | 10% | -4 | 7% | 11 | 9%
Cc1noc(C)c1C(=O)OCC(=O)c1cc(C)n(Cc2ccccc2Cl)c1C | -2% | 16% | 63* | -9% | 45* | -9%
CCC/C=C1/CCCOC(C(=O)NCCOC)(C(F)(F)F)C1 (configuration not stated) | . | . | -3 | . | 19 | 5%
O=C(NCCCNC1CCCCC1)c1ccc(/C=N/O)nc1 | -25% | -20% | 13 | 1% | 1 | -3%
COc1ccc(NC(=O)c2cc(C3CC3)nc3c2c(C)nn3-c2ccccc2)c(OC)c1 | -1% | . | . | . | . | .
COc1ccc2[nH]c(O)c(N=NC(=O)Cc3cccs3)c2c1 | -1% | 0% | 39* | 1% | 27* | -14%
O=C(Nc1nnc(S(=O)(=O)N2CCOCC2)s1)c1cccc(F)c1 | 6% | 1% | 31* | 3% | 20* | ?
CC(C)CC(NC(=O)/C(=C/c1ccco1)NC(=O)c1ccc(Br)o1)C(=O)O (configuration not stated) | -8% | 4% | -3 | 11% | -3 | -25%
COc1ccc(C2=NC3(CCCCCC3)N(CC(=O)Nc3cccc(Cl)c3)C2=O)cc1 | 4% | . | . | . | . | .
CCn1c(CNC(=O)c2cccnc2)cc2ccccc21 | 0% | 5% | -7 | 5% | -1 | 8%
O=C(Cc1ccccc1)Nc1ccc2[nH]ncc2c1 | -4% | 7% | 23 | -1% | 21* | 5%
COc1cc(/C=C/C(=O)OCC(=O)N2CCC(C)CC2)ccc1OCC#N | -1% | 6% | . | . | . | .
Cc1cc(/C=N/n2cnnc2)c(C)n1-c1ccc(OCc2ccc(F)cc2)cc1 | -1% | 9% | 27 | 4% | 20* | -1%
CCOC(=O)CN1C(=O)C(C)(C)Oc2ccc(C(=O)NC(C)(C)CC)cc21 | 2% | 8% | 9 | 1% | 22* | 7%
CCSc1ccc(/C(N)=N/OC(=O)c2cccs2)cn1 | -7% | 5% | 88* | -2% | 46* | .
Cn1cc([N+](=O)[O-])c(C(=O)Nc2ccc(C3CCCCC3)cc2)n1 | -3% | -5% | 86* | 1% | 46* | 0%
COc1ccc(NC(=O)C(=O)NCCc2sc(-c3ccc(Cl)cc3)nc2C)cc1 | -8% | . | . | . | . | .
CCOC(=O)CCn1nc(-c2ccc(Cl)cc2)cc1N | -4% | -30% | 29 | -1% | 20* | 1%
COc1ccccc1C(=O)OCCNC(=O)Cn1cnc2c1c(=O)n(C)c(=O)n2C | -1% | 20% | 24 | 2% | -6 | 0%
c1ccc2c(c1)ccc1nnc(-c3ccc4c(c3)OCO4)n12 | 0% | -4% | + | 0% | 12* | -12%
